Hits are enriched below; roughly 3.6% of the tested compounds scored in any of these assays.
FAS TE block = blocks the thioesterase domain of human fatty acid synthase. P49327. recombinant FAS-TE, OMFH fluorogenic substrate, fluorescence endpoint. inhibition, % at 15 µM. 0.67% of 360,000 active. AID 602261;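 active = compounds whose normalised, plate-corrected inhibition of enzyme fluorescence in the single-dose primary screen is 50% or more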
NadD block = inhibitors of Staphylococcus aureus NadD; purified NadD enzyme, colorimetric absorbance read-out; 0.78% of 360,000 active; inhibition, % at 20 µM; in the data active = inhibition above about 26%
NRP1-CendR mod = alters CendR peptide binding to human NRP-1 | O14786 | inhibition, % at 25 µM | 0.85% of 360,000 active | FAM-RPARPAR peptide binding to NRP-1, fluorescence polarization | AID 602438;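 active = inhibition or corrected inhibition above about 18%, plus a signal ratio from 0.5 to 1.5, limit read from the data, passing the limit was not always enough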
Myeloid diff 2 = myeloid differentiation induction. 1% of 360,000 active. calls only at 10 µM. ER-HoxA9 myeloid progenitors, lysozyme-GFP differentiation, flow cytometry;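 active = normalized GFP-positive differentiation at or above the plate's own cutoff, the solvent-only control mean plus 3 SD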;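 note: cells exposed to compound for four days before flow analysis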
CRFBP-R2 block = antagonists of CRF-binding protein/CRF-R2 receptor complex; 0.59% of 350,000 active; inhibition, % at 11.8 µM; HEK293 CRF-R2/CRF-BP, CRF-induced calcium fluorescence;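 active = inhibition of the ligand-induced calcium signal above about 50% at the single tested concentration, limit read from the data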
Of the large screens only hits and unclear results are named; the others gave an inactive call.

NC(COCc1ccccc1)c1csc(Nc2ccc(C(=O)c3ccccc3)cc2)n1 (stereo not drawn)	none (no result: CRFBP-R2 block)
O=C1[C@H]2[C@@H](c3ccc(F)cc3)N3C(=O)N(c4ccc(Br)cc4)C(=O)[C@@]3(Cc3ccccc3)[C@H]2C(=O)N1C1CCCCC1	FAS TE block 92
CCOC(=O)c1ccc(NC(=O)C2(c3ccccc3)CCOCC2)cc1	NRP1-CendR mod 31
C/C(=C\c1ccccc1)CN1CCC(C(=O)N2CCCCC2)CC1	CRFBP-R2 block 95.8
CCN1C(=O)[C@H]2[C@@H](c3ccc(C)cc3)N3C(=O)N(c4cccc(F)c4)C(=O)[C@@]3(Cc3ccc(Cl)cc3)[C@H]2C1=O	none
CC1CCCCN1c1nc(-c2ccncc2)nc2ccccc12 (stereo not drawn)	Myeloid diff 2 active
C=CCn1c(NC(=O)c2ccccc2)nc2ccccc21	NRP1-CendR mod 26
COc1ccc(C(=O)Nc2c(F)c(F)c(F)c(F)c2F)c(OC)c1	NRP1-CendR mod 20
Cc1noc(NS(=O)(=O)c2ccc(N/C=C\C(=O)c3cccc4ccccc34)cc2)c1C	CRFBP-R2 block 56.1
O=c1[nH]c2ccc(NCc3ccc(OCc4ccccc4Cl)cc3)cc2[nH]1	none
O=C(CN1CCN(c2cccc(Cl)c2)CC1)c1ccc(O)cc1O	none
COC(=O)c1ccc(/C=C/C(=O)OCC(=O)Nc2cc(C)on2)cc1	none
O=C1CC/C=C\C[C@@H](CC(=O)N(CCO)Cc2ccccc2)C(=O)NCCO1	NRP1-CendR mod 26
O=C(COc1ccccc1)Nc1cc(S(=O)(=O)N2CCOCC2)ccc1N1CCCC1	none
C#CCOCCOCCOCCNc1nc(N2CCN(C(=O)Cn3cc(CCCN=C(N)N)nn3)CC2)nc(N2CCN(C(=O)Cn3cc(CC(C)O)nn3)CC2)n1 (stereo not drawn)	NRP1-CendR mod 25
Cc1cccc(S(=O)(=O)NC(=O)C2(C)CCN2C(=O)C2(c3ccc(Cl)cc3)CCC2)c1 (stereo not drawn)	none (no result: CRFBP-R2 block)
Cn1c(C(=O)NN)cc2cc(OCc3ccccc3)ccc21	Myeloid diff 2 active
O=C(NCc1cccnc1)c1cccc(OC2CCN(Cc3ccc(CO)o3)CC2)c1	none
O=C(Oc1ccc(Br)cc1C(=S)N1CCCCC1)c1cc([N+](=O)[O-])cc([N+](=O)[O-])c1	FAS TE block 53
O=C(Nc1ccccc1-c1nc2ccccc2s1)C1=COCCO1	none
NNC(=O)CSc1c(-c2ccccc2)c2cc(Cl)ccc2[nH]c1=O	none (no result: Myeloid diff 2)
COC(=O)C[C@H]1c2cc(C(F)(F)F)ccc2S(=O)(=O)N1C1CCCC1	NRP1-CendR mod 24
COc1cc(F)cc(-c2ccc3c(c2)c(C#Cc2ccsc2)c(-c2cc(OC)cc(OC)c2)n3C)c1	none
CCNC(=O)C1(C)CCCN(Cc2ccccc2-c2ccccc2)C1 (stereo not drawn)	NRP1-CendR mod 22.7 (no result: CRFBP-R2 block)
COC(=O)c1ccccc1NC(=O)c1ccnn1C	none
CC(=O)NC(=O)c1cnn(-c2ccccc2)c1N	NRP1-CendR mod 36
CC1(C2CC2)NC(=O)N(CC(=O)Nc2ccccc2F)C1=O (stereo not drawn)	CRFBP-R2 block 54
O=C(NC1CC2CCCC(C1)N2Cc1ccccc1)c1cccc(Cl)c1 (stereo not drawn)	none
CCCc1nc(SCC(=O)N2CCN(c3ccccc3)CC2)c2c(=O)n(C)c(=O)n(C)c2n1	Myeloid diff 2 active
N#Cc1ccccc1OCC(=O)OCCCOC(=O)COc1ccccc1C#N	none
CC(C)(C)c1ccc(OCCCC(=O)Nc2ccc(S(N)(=O)=O)cc2)cc1	Myeloid diff 2 active
O=c1c(Cl)c(NCc2ccccc2Cl)cnn1C12CC3CC(CC(C3)C1)C2	none
Cc1ccc(C(=O)COC(=O)c2ccncc2)cc1[N+](=O)[O-]	none
Cn1c(=O)oc2cc(S(=O)(=O)NCCC(=O)NCc3ccc(F)cc3)ccc21	CRFBP-R2 block 99
CCc1ccc2[nH]c3nc(N/N=C/c4ccc(O)cc4O)nnc3c2c1	NadD block 39
COc1ccc(C(=O)N2CCCC(Nc3ccc(C(C)C)cc3)C2)c(OC)n1 (stereo not drawn)	none
CC(C)C[C@@]12C(=O)N(c3cccc(Cl)c3)C(=O)N1[C@H](c1ccc(F)cc1)[C@@H]1C(=O)N(C3CCCCC3)C(=O)[C@@H]12	FAS TE block 84
CCCC(=O)Nc1nc2nc(-c3ccccc3)cc(-c3ccccc3)n2n1	none
CC[n+]1c(/C=C2/C=C(C)CC(C)(C)C2)sc2ccc(OC)cc21	Myeloid diff 2 active
COc1ccc(-c2cn(Cc3ccc([N+](=O)[O-])cc3)nn2)cc1	none
CC(=O)N1CCN(c2ccc(S(C)(=O)=O)cc2[N+](=O)[O-])CC1	none
Cc1ccc(S(=O)(=O)/N=C2/NC(=O)/C(=C\c3ccccc3)S2)cc1	none
O=C(O)c1cc(NCc2cccs2)ccc1N1CCOCC1	none
CCn1cc(S(=O)(=O)NCCc2ccccc2OC)cn1	none
O=C(c1ccc(-c2cccc(C(F)(F)F)c2)o1)N1CCCC(C(F)(F)F)C1 (stereo not drawn)	NRP1-CendR mod 21.5
N=C1C(=O)OCC1c1cc(Cl)ccc1NC(=O)Nc1ccccc1 (stereo not drawn)	NRP1-CendR mod 38.8
CCC/C=C1/CCCOC(C(=O)NCc2ccccn2)(C(F)(F)F)C1 (stereo not drawn)	none
CCCCN(c1ccccc1)S(=O)(=O)c1ccc2c(c1)CCN2C(=O)CCC(=O)O	NRP1-CendR mod 25.2
C#CCOCCOCCOCCNc1nc(N2CCN(C(=O)Cn3cc(CCO)nn3)CC2)nc(N2CCN(C(=O)[C@H](C)n3cc(CCCN=C(N)N)nn3)CC2)n1	NRP1-CendR mod 23
Cc1c(O)ccc(C(=O)CN2CCN(Cc3ccccc3)CC2)c1O	none
CN1CCN(C2=C(Cl)C(=O)c3ccccc3C2=O)CC1	NRP1-CendR mod 36, Myeloid diff 2 inconclusive
Cc1ccc(C2(C)CC(C)(C)N(C(=O)CSc3nnc(C)s3)c3ccccc32)cc1 (stereo not drawn)	CRFBP-R2 block 114.7
CCOC(=O)c1cc(Br)c(=O)n2ccccc12	none
CCCn1c(N)c(C(=O)COC(=O)CNC(=O)c2ccccc2OCC)c(=O)[nH]c1=O	none
CCOC(=O)[C@]12CCCC=C1N(CCc1ccc(OC)c(OC)c1)C(=O)[C@H](CC(=O)N1CCCCC1)C2	none (no result: FAS TE block, NadD block, CRFBP-R2 block)
CCN(CC)c1ccc(/C=N/NC(=O)c2ccc3nc[nH]c3c2)c(O)c1	Myeloid diff 2 active
Cc1nn(-c2ccc(Cl)c(Cl)c2)c(=O)c2ccccc12	NRP1-CendR mod 38
CC(=O)c1ccccc1C(=O)N1CCC(CCC(=O)NCc2ccc(F)cc2)CC1	none
COc1ccc(NC(=O)c2cc(-c3ccccc3OC)on2)cc1	Myeloid diff 2 inconclusive, CRFBP-R2 block 54
CCOC(=O)C(Cc1ccccc1)NC(=O)CCc1nnc2ccc(N3CCCC3)nn12 (stereo not drawn)	CRFBP-R2 block 58
Cc1ccc(N)c([N+](=O)[O-])c1	none
CC(C)(C)[C@H]1COC(=O)[C@H](NC(=O)OCC2c3ccccc3-c3ccccc32)C/C=C\C[C@@H](CC(=O)N[C@@H](CO)Cc2ccccc2)C(=O)N1	NRP1-CendR mod 19
